# In the supplement of paper PMC12494721:
# Structures can show the parent of a compound that is named as a salt.
# How the values were obtained:
# Conditions in all cases: incubation time: 27 h, anaerobic, 37 °C;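 for the amine columns active = adjusted P below 0.05 in both replicates with a change the same way and a mean fold change under 0.8 or over 1.25; inactive = the rest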
# [1] = test system: Clostridium sporogenes DSM 1664; assay: growth (OD595) fold change vs plate DMSO controls (fold change (ratio)); higher = more growth
# Summary of the method: (§1)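 To obtain OD, 595 nm absorbance readings were blank-subtracted, corrected for compound background using 20 µM compound solutions in water, and multiplied by a calibration factor of 5. They came from 96-well mGAM cultures grown anaerobically for 27 h at 37 °C and shaken before reading. Growth is the fold change relative to the median of plate DMSO controls. Two biological replicates were averaged, and fold changes above 1.5 were set to NA.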
# Escherichia coli IAI1 [2] = assay: as above
# Summary of the method: as §1
# [3] = test system: Klebsiella aerogenes DSM 30053; assay: as above
# Summary of the method: as §1
# [4] = test system: Ruminococcus gnavus DSM 108212; assay: as above
# Summary of the method: as §1
# [5] = test system: Klebsiella aerogenes DSM 30053; assay: fold change of Histamine concentration vs plate DMSO controls (fold change (ratio)); higher = more amine produced, active = hit call of the paper (significant change in both replicates, either direction)
# Summary of the method: (§2)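 Anaerobic mGAM cultures of four gut bacterial strains were grown at 37 °C for 27 h in 80 µL wells, starting at OD 0.1 before 1:1 dilution. Compounds were at 20 µM final (sweeteners 50 µM). Whole cultures were extracted with cold acetonitrile/methanol containing 0.1% formic acid and centrifuged. Amines were quantified by LC–triple-quadrupole MS (dynamic MRM) against external calibration curves and drift-corrected within batch. Each value is the fold change versus plate DMSO controls, averaged over 2 biological replicates.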
# [6] = test system: Clostridium sporogenes DSM 1664; assay: fold change of Tryptamine concentration vs plate DMSO controls (fold change (ratio)); higher = more amine produced, active = hit call of the paper (significant change in both replicates, either direction)
# Summary of the method: as §2
# [7] = test system: Ruminococcus gnavus DSM 108212; assay: as above
# Summary of the method: as §2
# Escherichia coli IAI1 [8] = assay: fold change of Putrescine concentration vs plate DMSO controls (fold change (ratio)); higher = more amine produced, active = hit call of the paper (significant change in both replicates, either direction)
# Summary of the method: as §2
# [9] = test system: Klebsiella aerogenes DSM 30053; assay: as above
# Summary of the method: as §2
# Escherichia coli IAI1 [10] = assay: fold change of Cadaverine concentration vs plate DMSO controls (fold change (ratio)); higher = more amine produced, active = hit call of the paper (significant change in both replicates, either direction)
# Summary of the method: as §2
# [11] = test system: Klebsiella aerogenes DSM 30053; assay: as above
# Summary of the method: as §2
# [12] = test system: Ruminococcus gnavus DSM 108212; assay: fold change of 2-Phenylethylamine concentration vs plate DMSO controls (fold change (ratio)); higher = more amine produced, active = hit call of the paper (significant change in both replicates, either direction)
# Summary of the method: as §2
Structure (SMILES),growth [1],growth (Escherichia coli IAI1 [2]),growth [3],growth [4],fold change of Histamine concentration [5],fold change of Tryptamine concentration [6],fold change of Tryptamine concentration [7],fold change of Putrescine concentration (Escherichia coli IAI1 [8]),fold change of Putrescine concentration [9],fold change of Cadaverine concentration (Escherichia coli IAI1 [10]),fold change of Cadaverine concentration [11],fold change of 2-Phenylethylamine concentration [12]
Oc1ccc(C2CNCCc3c2cc(O)c(O)c3Cl)cc1 (centres undefined) [Fenoldopam] (20 µM),1.08,0.952,0.998,0.973,1.02 (inactive),0.95 (inactive),1.03 (inactive),1.01 (inactive),0.988 (inactive),1.04 (inactive),0.987 (inactive),1.03 (inactive)
N[C@@H](Cc1c[nH]c2ccccc12)C(=O)O [L-Tryptophan] (20 µM),1.02,0.993,0.989,1.19,1.02 (inactive),1.04 (inactive),1.05 (inactive),0.985 (inactive),0.995 (inactive),1.03 (inactive),0.993 (inactive),1.08 (inactive)
Nc1ccc(O)c(C(=O)O)c1 [Mesalamine] (20 µM),0.832,0.983,0.985,0.924,1.06 (inactive),1.02 (inactive),1.01 (inactive),0.957 (inactive),1.01 (inactive),0.97 (inactive),0.98 (inactive),1.04 (inactive)
CC(COc1ccccc1)NN (centres undefined) [Phenoxypropazine dihydrochloride] (20 µM),1.06,0.99,0.988,0.995,1.05 (inactive),0.619 (active),1 (inactive),1.01 (inactive),1.01 (inactive),0.965 (inactive),1.02 (inactive),1.01 (inactive)
CN1CC(=O)N2[C@H](c3ccc4c(c3)OCO4)c3[nH]c4ccccc4c3C[C@@H]2C1=O [Tadalafil] (20 µM),1,1.02,0.993,0.916,1.07 (inactive),1.07 (inactive),0.925 (inactive),0.957 (inactive),1.01 (inactive),1.03 (inactive),0.971 (inactive),0.911 (inactive)
COc1ccc(NS(=O)(=O)c2ccc(N)cc2)nn1 [Sulfamethoxypyridazine] (20 µM),0.883,1.01,0.983,1.01,1.06 (inactive),1.03 (inactive),1.17 (inactive),1.02 (inactive),1.03 (inactive),1.07 (inactive),1.1 (inactive),1.44 (inactive)
CC(C)(C)NC[C@H](O)c1ccc(O)c(CO)c1 [Levalbuterol hydrochloride] (20 µM),0.932,0.976,1.01,0.865,0.991 (inactive),0.99 (inactive),0.89 (inactive),1.24 (inactive),0.996 (inactive),0.974 (inactive),0.994 (inactive),0.861 (inactive)
O=C1CC2(CCCC2)CC(=O)N1CCCCN1CCN(c2ncccn2)CC1 [Buspirone hydrochloride] (20 µM),0.958,1.07,0.968,0.992,1.09 (inactive),1.05 (inactive),1.05 (inactive),1.02 (inactive),1.01 (inactive),1.05 (inactive),0.99 (inactive),1.05 (inactive)
NCCCC[C@H](N[C@@H](CCc1ccccc1)C(=O)O)C(=O)N1CCC[C@H]1C(=O)O [Lisinopril] (20 µM),1.04,1.03,1.14,0.922,0.911 (inactive),0.958 (inactive),0.981 (inactive),0.998 (inactive),0.988 (inactive),1.04 (inactive),1.02 (inactive),0.943 (inactive)
CC=CC(=O)N(CC)c1ccccc1C [Crotamiton] (20 µM),0.871,1.05,1.01,1.07,1.06 (inactive),1.01 (inactive),1.07 (inactive),1.02 (inactive),1.01 (inactive),0.967 (inactive),1.01 (inactive),1.12 (inactive)
CSc1ccc2c(c1)N(CCC1CCCCN1C)c1ccccc1S2 (centres undefined) [Thioridazine hydrochloride] (20 µM),1.15,1.03,1.01,1.25,0.936 (inactive),1.12 (inactive),0.808 (inactive),1.04 (inactive),0.948 (inactive),1.1 (inactive),1.02 (inactive),0.941 (inactive)
CN1c2cc(O)c(N=NC(N)=O)cc2CC1S(=O)(=O)O (centres undefined) [Carbazochrome sodium sulfonate] (20 µM),1.05,1.01,1.04,0.901,1.06 (inactive),0.976 (inactive),1.08 (inactive),1.01 (inactive),0.905 (inactive),0.975 (inactive),1.2 (inactive),1.21 (inactive)
